# Jurkat NFkB inh – inhibitors of the PMA/ionomycin-induced NF-kB reporter in Jurkat cells | 330,000 compounds, 0.53% hits | inhibition, % at 4 µM | PMA/ionomycin-induced NF-kB luciferase reporter, luminescence; in the data active = inhibition above about 50%
# TAG inh – reduces triacylglycerol accumulation in H9c2 cells | Nile Red lipid (TAG) fluorescence; cells loaded with 200 µM oleic acid | inhibition, % at 12.5 µM | 230,000 compounds, 0.66% hits | AID 651582;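 active = pattern-corrected inhibition of lipid staining of at least 50% with the nuclear-stain viability signal not falling by more than 50%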;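 also: 0% = DMSO wells and 100% = triacsin C control wells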
# 697 NFkB inh – inhibitors of the PMA/ionomycin-induced NF-kB reporter in 697 B cells; AID 435022; 330,000 compounds, 0.33% hits; inhibition, % at 4 µM; 697 B-cell NF-kB luciferase reporter, 16 h; in the data active = inhibition above about 35%
# Gli-Sufu antag – blocks Gli-Sufu signaling in a luciferase reporter; 340,000 compounds, 0.74% hits; inhibition, % at 5 µM; Sufu-KO-LIGHT fibroblasts, Gli luciferase reporter luminescence;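 active = inhibition above about 55%, limit read from the data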;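 also: 0% = DMSO-treated cells and 100% = wells with medium but no cells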
# Cardio protect – modulators protecting cardiomyocytes from myocardial damage. H9c2 cardiomyocytes, H2O2 injury protection, ATPLite, 2 h. protection from H2O2 cell death, % at 20 µM. 360,000 compounds, 0.63% hits. AID 588492;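 active = compounds giving at least 50% protection of heart cells from peroxide-induced death in the single-dose screen, raw or plate-pattern-corrected value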;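 also: 0% = DMSO wells with peroxide and 100% = DMSO wells without peroxide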
# COUP-TFII inh – NR2F2 (human) inhibition, primary screen; P24468; HEK293T NGFI-A luciferase reporter, luminescence; inhibition, % at 8.6 µM; 370,000 compounds, 0.7% hits; AID 686940;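 active = inhibition above a per-plate cutoff, mean inhibition of test wells between control levels plus 3 SD, cut at about 38% in these data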;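 also: cells cotransfected with COUP-TFII expression vector driving the NGFI-A reporter; 0% = median of COUP-TF2 test wells and 100% = reporter-only cells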
# Target sequence (P24468 whole entry, looked up): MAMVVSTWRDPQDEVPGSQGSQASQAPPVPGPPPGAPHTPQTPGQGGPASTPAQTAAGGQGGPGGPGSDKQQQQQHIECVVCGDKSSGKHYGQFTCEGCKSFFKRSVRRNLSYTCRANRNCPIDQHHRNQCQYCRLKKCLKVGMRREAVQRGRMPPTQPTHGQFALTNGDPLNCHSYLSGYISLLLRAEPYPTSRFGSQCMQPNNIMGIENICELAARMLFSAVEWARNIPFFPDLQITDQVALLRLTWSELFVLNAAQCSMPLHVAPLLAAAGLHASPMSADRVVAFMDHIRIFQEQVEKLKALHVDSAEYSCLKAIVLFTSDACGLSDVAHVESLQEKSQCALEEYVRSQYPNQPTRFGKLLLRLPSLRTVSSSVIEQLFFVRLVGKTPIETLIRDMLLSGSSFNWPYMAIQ
# 697 NFkB conf – inhibitors of the PMA/ionomycin-induced NF-kB reporter in 697 B cells, retest | shares compounds with 697 NFkB inh | 697 B-cell NF-kB luciferase, 16 h | inhibition, % at 4 µM | 2,000 compounds, 35% hits | AID 449746; in the data active = inhibition mostly above about 28%, no sharp cut-off; inactive = mostly below about 22%
# * = called active by the depositor; i = inactive; . = not tested or not shown. Most compounds without a hit are left out; they make up all but 2.6% or so of the library.
SMILES,Jurkat NFkB inh,TAG inh,697 NFkB inh,Gli-Sufu antag,Cardio protect,COUP-TFII inh,697 NFkB conf
CC1C(=O)N2CCCc3cc(NC(=O)c4ccccc4Br)cc1c32 (stereo not drawn),16.6,16.8,40.9*,4.6,1.0,2.7,22.6
C[C@H]1C(=O)N2[C@@H](C[C@]3(c4c[nH]c5ccccc45)c4ccccc4N(S(=O)(=O)c4ccccc4)[C@H]23)C(=O)N1C,.,.,.,.,.,0.6,.
CCN(CC)C(=O)CC[C@@H]1CC[C@]2(CCCN(C(=O)c3ccno3)C2)O1,.,.,.,.,.,-7.9,.
Cc1cccc(/C=N/NC(=O)c2cc(C3CC3)nc3ccccc23)n1,10.9,.,10.9,-1.2,45.4,-17.9,.
CC[C@@H](CCCc1ccc(F)cc1)CN(Cc1ccc(OC)cc1)S(=O)(=O)c1ccc(C)cc1,.,.,.,.,.,7.5,.
CCCCCCC12C(=Cc3cc(C)ccc31)c1ccccc1C(CC(=O)NCc1ccccc1)N2C(=O)OC (stereo not drawn),.,.,.,.,.,-12.3,.
CO[C@H]([C@H](C)/C=C/N(C)C=O)[C@@H](C)C(=O)CC[C@H](C)[C@H](O)[C@H](C)[C@H]1OC(=O)/C=C/C(C)=C/C[C@H](O)C[C@@H]2C=CC[C@@H](C[C@H](OC)[C@@H](C)[C@@H](OC)C[C@@H](OC)[C@@H]1C)O2,.,.,.,.,.,32.4,.
CCOC(=O)[C@@]12CN(C(=O)OC(C)(C)C)CC=C1N(Cc1ccc(OC)cc1)C(=O)[C@H]2CC(=O)NCCc1ccccc1OC,.,.,.,.,.,1.1,.
CC(=O)Nc1ccc(N/C=C/C(=O)c2ccccc2)cc1,-108.8,2.0,-114.9,-134.8,-5.9,-6.8,.
Cc1ccccc1C(=O)N(C)[C@H]1C[C@H]2c3[nH]c4c(-c5ccccc5)cccc4c3CCN2C(=O)[C@H]1[C@H](C)O,.,.,.,.,.,6.5,.
CCOc1ccc(C(C(=O)NCC2CCCO2)N(C(=O)c2snc(C(N)=O)c2N)c2cccc(F)c2)cc1 (stereo not drawn),-22.2,.,4.6,21.4,35.4,3.2,.
CSC1CCCCC1(O)CSc1nc2c(cc1C#N)CCCC2 (stereo not drawn),-11.8,.,39.8*,2.4,-5.3,-0.6,47.5*
Cc1ccccc1Cn1cnc2c(cnn2C(C)(C)C)c1=O,7.4,.,1.7,16.7,-6.7,-0.7,.
CCCOc1ccc(/C=N/Nc2cccc([N+](=O)[O-])c2)c(O)c1,-65.4,.,-47.1,-59.1,-10.1,-35.1,.
O=C(Nc1ccc([N+](=O)[O-])cc1Cl)c1cc(Cl)ccc1O,-56.0,-7.9,i,56.0*,-42.3,-12.4,i
Cc1ccc2oc(/N=C(\N)NC(=O)C3CC3)nc2c1,-23.1,33.8,-264.8,-93.0,-12.7,-29.0,-325.1
CNc1ccc(Br)cc(C(=O)/C=C/c2cccc(OC)c2OC)c1=O,1.3,.,-13.6,26.1,18.3,5.0,.
CCCCSc1nnc2c(n1)[nH]c1ccccc12,-122.5,.,-313.6,-82.1,-8.3,-27.4,-131.6
Cc1cccc(C(=O)n2c(=S)nc3cc(C)ccn32)c1,-131.6,4.5,-366.9,-84.9,-14.1,-40.5,-349.1
O=c1cc(Nc2ccc3c(c2)OCCO3)[nH]c(=O)n1-c1ccc(Cl)cc1,-3.5,14.0,38.2*,-23.8,8.8,-4.0,23.6
CNc1nc(N)c([N+](=O)[O-])c(N2CCCCCC2)n1,-3.0,.,-11.6,10.2,-6.0,6.8,.
O=C(COCc1ccncc1)N1CCN(c2ccc(F)cc2Cl)CC1,.,.,.,.,.,22.4,.
C=CCOc1ccccc1CN(C(=O)CCl)c1ccc2c(c1)OCO2,-3.3,.,42.1*,14.1,-11.0,0.2,32.0*
CCOC(=O)c1[nH]c(C)c(C(=O)NCCc2ccc(OC)cc2)c1C,-4.0,.,35.7*,-1.6,3.0,5.0,14.3
O=C(CCc1nc(-c2ccccc2F)no1)NCCc1ccc(F)cc1,.,.,.,.,.,1.2,.
SMILES,Jurkat NFkB inh,TAG inh,697 NFkB inh,Gli-Sufu antag,Cardio protect,COUP-TFII inh,697 NFkB conf
CC(C)CSc1nnc2c(n1)[nH]c1ccccc12,-128.1,.,-310.9,-86.1,-14.6,-35.2,-197.3
C=CCCN(C(CC(C)C)C(=O)OC)S(=O)(=O)c1ccccc1Br (stereo not drawn),14.2,0.5,8.6,7.5,-13.1,9.1,.
COc1ccc(-c2ccccc2C2Cc3nnccc3CN2)cc1 (stereo not drawn),.,.,.,.,.,19.4,.
C[C@H](CO)N1C[C@H](C)[C@@H](CN(C)C(=O)Nc2ccc3c(c2)OCO3)Oc2c(NC(=O)Nc3ccc(C(F)(F)F)cc3)cccc2C1=O,-3.3,27.3,45.7*,4.3,85.5*,15.8,16.1
CCOC(=O)[C@]12CCCC=C1N(Cc1ccc(OC)cc1)C(=O)[C@@H]2CC(=O)N1CCN(C(=O)c2ccco2)CC1,.,.,.,.,.,4.1,.
O=C(CN1CCCc2ccccc21)NCc1ccc(Cl)cc1,.,.,.,.,.,-7.2,.
CCOC(=O)C1CCN(c2ncnc3c2cnn3-c2ccc(Cl)cc2)CC1,24.2,.,60.9*,33.8,-14.0,6.1,66.8*
COc1ccccc1NC(=O)C(C)OC(=O)Cn1cnc2c1c(=O)n(C)c(=O)n2C (stereo not drawn),-2.6,6.6,-4.7,-5.5,0.2,5.2,.
CNC(=S)N/N=C/c1cn(CCOc2cccc(OC)c2)c2ccccc12,-8.2,.,39.5*,9.7,-15.4,-10.3,-10.9
COc1ccc(-c2noc(N3CCC(C(=O)Nc4ccc(F)cc4F)CC3)n2)cc1,16.7,4.3,36.0*,-5.1,-14.3,-17.7,34.6*
Cc1oc(C(C)(C)C)cc1C(=O)Nc1ccc(C(=O)O)cc1,15.1,.,-75.2,0.6,-9.9,-17.0,.
CCc1ccc(/C=C2\SC(=S)N(CCC(=O)Nc3cc(C)on3)C2=O)cc1,-2.8,-0.9,59.3*,-13.1,4.6,9.5,43.8*
Cc1ccc(-c2n[nH]c(=S)n2/N=C/c2c(C)nn(-c3ccccc3)c2C)cc1,7.1,.,3.8,2.8,-6.4,-5.8,.
CCN(CC(=O)Nc1c(F)cccc1F)C(=O)c1cc(S(=O)(=O)N(C)C)ccc1N1CCCC1,-1.5,9.7,37.5*,12.6,7.0,-9.4,30.5*
COC(=O)[C@]12C[C@H](CC(=O)N3CCCC3)C(=O)N(Cc3ccc(Cl)cc3Cl)C1=C[C@H](COCc1ccccc1)O[C@@H]2C,.,.,.,.,.,-9.5,.
CC(NCc1ccco1)C(=O)N1CCN(c2ccc(F)cc2)CC1 (stereo not drawn),.,.,.,.,.,-8.3,.
O=C(NCc1ccccn1)c1cc(-c2ccccc2)nc2ccccc12,-5.5,.,3.9,7.8,-2.8,-9.0,.
Cc1ccc(NC(=S)Nc2ccc(S(=O)(=O)Nc3ncccn3)cc2)c(C)c1,-1.4,-15.4,49.9*,3.6,-3.8,-3.6,14.3
CCC(=O)OCC(=O)N=c1sccn1Cc1ccc(C)cc1,11.7,-0.7,12.4,5.1,-6.6,22.5,.
C#CCOCCOCCOCCNc1nc(N2CCN(C(=O)CCCCCCCCCCNC(=O)[C@H]([C@@H](C)CC)n3cc(CCCCCN)nn3)CC2)nc(N2CCN(C(=O)CCCCCCCCCCNC(=O)[C@@H]([C@H](C)O)n3cc(C)nn3)CC2)n1,49.2,-2.7,-24.6,-2.2,-3.5,.,.
COc1ccc(OC)c(C2CC(=O)Nc3cc(OC)c(OC)c(OC)c32)c1 (stereo not drawn),-5.1,4.4,35.2*,23.7,5.2,-58.9,43.0*
CC(C)(C)C(=O)OC12CCCN(C1)/C(=C/c1ccc(C#N)cc1)C2 (stereo not drawn),.,.,.,.,.,-6.8,.
O=C(CSc1nnc(-c2ccccc2)n1-c1ccc(Cl)cc1)c1ccc(Cl)cc1,.,.,.,.,.,-4.6,.

# High-throughput results from PubChem.
